Counter-ions that a name gives are not always drawn.
Experiments:
Details in all cases: incubation time: 27 h, anaerobic, 37 °C;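 for the amine columns active = adjusted P below 0.05 in both replicates with a change the same way and a mean fold change under 0.8 or over 1.25; inactive = the rest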
[1] = tested on: Clostridium sporogenes DSM 1664; test: growth (OD595) fold change vs plate DMSO controls (fold change (ratio)); higher = more growth
In short: (§1)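 Shaken 96-well cultures in mGAM, grown anaerobically for 27 h at 37 °C, were read at 595 nm. OD came from blank-subtracted readings, corrected for background with 20 µM compound solutions in water and scaled by a calibration factor of 5. Growth is the fold change versus the plate's median DMSO control. Values average 2 biological replicates, and any fold change above 1.5 is NA.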

Escherichia coli IAI1 [2] = test: as above
In short: as §1

[3] = tested on: Klebsiella aerogenes DSM 30053; test: as above
In short: as §1

[4] = tested on: Ruminococcus gnavus DSM 108212; test: as above
In short: as §1

[5] = tested on: Klebsiella aerogenes DSM 30053; test: fold change of Histamine concentration vs plate DMSO controls (fold change (ratio)); higher = more amine produced, active = hit call of the paper (significant change in both replicates, either direction)
In short: (§2)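 Anaerobic mGAM cultures of four gut bacterial strains were grown at 37 °C for 27 h in 80 µL wells, starting at OD 0.1 before 1:1 dilution. Compounds were at 20 µM final (sweeteners 50 µM). Whole cultures were extracted with cold acetonitrile/methanol containing 0.1% formic acid and centrifuged. Amines were quantified by LC–triple-quadrupole MS (dynamic MRM) against external calibration curves and drift-corrected within batch. Each value is the fold change versus plate DMSO controls, averaged over 2 biological replicates.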

[6] = tested on: Clostridium sporogenes DSM 1664; test: fold change of Tryptamine concentration vs plate DMSO controls (fold change (ratio)); higher = more amine produced, active = hit call of the paper (significant change in both replicates, either direction)
In short: as §2

[7] = tested on: Ruminococcus gnavus DSM 108212; test: as above
In short: as §2

Escherichia coli IAI1 [8] = test: fold change of Putrescine concentration vs plate DMSO controls (fold change (ratio)); higher = more amine produced, active = hit call of the paper (significant change in both replicates, either direction)
In short: as §2

[9] = tested on: Klebsiella aerogenes DSM 30053; test: as above
In short: as §2

Escherichia coli IAI1 [10] = test: fold change of Cadaverine concentration vs plate DMSO controls (fold change (ratio)); higher = more amine produced, active = hit call of the paper (significant change in both replicates, either direction)
In short: as §2

[11] = tested on: Klebsiella aerogenes DSM 30053; test: as above
In short: as §2

[12] = tested on: Ruminococcus gnavus DSM 108212; test: fold change of 2-Phenylethylamine concentration vs plate DMSO controls (fold change (ratio)); higher = more amine produced, active = hit call of the paper (significant change in both replicates, either direction)
In short: as §2

| SMILES | growth [1] | growth (Escherichia coli IAI1 [2]) | growth [3] | growth [4] | fold change of Histamine concentration [5] | fold change of Tryptamine concentration [6] | fold change of Tryptamine concentration [7] | fold change of Putrescine concentration (Escherichia coli IAI1 [8]) | fold change of Putrescine concentration [9] | fold change of Cadaverine concentration (Escherichia coli IAI1 [10]) | fold change of Cadaverine concentration [11] | fold change of 2-Phenylethylamine concentration [12] |
| --- | --- | --- | --- | --- | --- | --- | --- | --- | --- | --- | --- | --- |
| CO[C@H]1C[C@H](O[C@H]2[C@H](C)[C@@H](O[C@@H]3O[C@H](C)C[C@H](N(C)C)[C@H]3OC(C)=O)[C@@H](C)C[C@@]3(CO3)C(=O)[C@H](C)[C@@H](OC(C)=O)[C@@H](C)[C@@H](C)OC(=O)[C@@H]2C)O[C@@H](C)[C@@H]1OC(C)=O [Troleandomycin] (20 µM) | 0.0017 | 0.966 | 1.03 | 0.456 | 0.976 (inactive) | 0.0831 (active) | 0.676 (active) | 1.01 (inactive) | 0.987 (inactive) | 1 (inactive) | 1.01 (inactive) | 0.769 (active) |
| CC(C)=CCC1C(=O)N(c2ccccc2)N(c2ccccc2)C1=O [Feprazone] (20 µM) | 1.07 | 0.999 | 1.01 | 1.04 | 0.971 (inactive) | 1.02 (inactive) | 1.01 (inactive) | 1.02 (inactive) | 1.02 (inactive) | 0.996 (inactive) | 1 (inactive) | 1.03 (inactive) |
| Cc1ccsc1C(=CCCN1CCC[C@@H](C(=O)O)C1)c1sccc1C [Tiagabine hydrochloride] (20 µM) | 1.03 | 0.984 | 1.05 | 1.01 | 0.968 (inactive) | 0.999 (inactive) | 0.971 (inactive) | 1.03 (inactive) | 1.02 (inactive) | 1.01 (inactive) | 1.01 (inactive) | 0.927 (inactive) |
| CCN(CC)C(=O)Nc1ccc(OCC(O)CNC(C)(C)C)c(C(C)=O)c1 (stereo not given) [Celiprolol hydrochloride] (20 µM) | 1.03 | 0.981 | 0.953 | 0.712 | 1.09 (inactive) | 0.988 (inactive) | 1.02 (inactive) | 1 (inactive) | 1.01 (inactive) | 1.02 (inactive) | 0.988 (inactive) | 1.04 (inactive) |
| COC(=O)CCc1ccc(OCC(O)CNC(C)C)cc1 (stereo not given) [Esmolol hydrochloride] (20 µM) | 0.978 | 0.87 | 0.987 | 0.947 | 0.88 (inactive) | 0.972 (inactive) | 1.1 (inactive) | 0.959 (inactive) | 0.988 (inactive) | 1.09 (inactive) | 1.02 (inactive) | 1.07 (inactive) |
| CCn1cc(C(=O)O)c(=O)c2cnc(N3CCNCC3)nc21 [Pipemidic acid] (20 µM) | 0.963 | 0 | 0.465 | 1.01 | 0.949 (inactive) | 1.01 (inactive) | 0.93 (inactive) | 0.313 (active) | 1.06 (inactive) | 1.81 (active) | 1.01 (inactive) | 0.934 (inactive) |
| CC(=O)OCC(=O)[C@@]12OC(C)(C)O[C@@H]1C[C@H]1[C@@H]3C[C@H](F)C4=CC(=O)C=C[C@]4(C)[C@@]3(F)[C@@H](O)C[C@@]12C [Fluocinonide] (20 µM) | 0.81 | 0.961 | 0.997 | 0.976 | 1 (inactive) | 1.07 (inactive) | 0.936 (inactive) | 0.978 (inactive) | 1 (inactive) | 0.972 (inactive) | 0.988 (inactive) | 0.911 (inactive) |
| C/C(=C1\CCOC(=O)S1)N(C=O)Cc1cnc(C)nc1N [Cycotiamine] (20 µM) | 0.964 | 0.988 | 0.991 | 1.01 | 1.01 (inactive) | 1.02 (inactive) | 1.03 (inactive) | 0.971 (inactive) | 1.01 (inactive) | 1.01 (inactive) | 0.999 (inactive) | 1.06 (inactive) |
| CCCCC1=NC2(CCCC2)C(=O)N1Cc1ccc(-c2ccccc2-c2nnn[nH]2)cc1 [Irbesartan] (20 µM) | 1.11 | 1.03 | 1.01 | 1.21 | 1.05 (inactive) | 0.968 (inactive) | 0.947 (inactive) | 1.02 (inactive) | 1.01 (inactive) | 1.01 (inactive) | 0.995 (inactive) | 0.929 (inactive) |
| O=[N+]([O-])c1ccc(O)c2ncccc12 [Nitroxoline] (20 µM) | 1.24 | 0.52 | 0.522 | 0.97 | 0.93 (inactive) | 0.897 (inactive) | 0.693 (active) | 0.496 (active) | 0.894 (inactive) | 1.49 (active) | 0.948 (inactive) | 0.766 (inactive) |
| CN(Cc1cc(Br)cc(Br)c1N)C1CCCCC1 [Bromhexine hydrochloride] (20 µM) | 0.942 | 0.985 | 0.971 | 0.937 | 1.06 (inactive) | 1.05 (inactive) | 1 (inactive) | 1 (inactive) | 1.03 (inactive) | 1.06 (inactive) | 0.991 (inactive) | 1.07 (inactive) |
| NS(=O)(=O)c1cc2c(cc1Cl)NCNS2(=O)=O [Hydrochlorothiazide] (20 µM) | 0.895 | 1.06 | 0.998 | 1.03 | 1.06 (inactive) | 0.949 (inactive) | 1.11 (inactive) | 1.04 (inactive) | 1 (inactive) | 0.915 (inactive) | 1.11 (inactive) | 1.27 (active) |
| CCC1NC(=O)c2cc(S(N)(=O)=O)c(Cl)cc2N1 (stereo not given) [Quinethazone] (20 µM) | 0.978 | 0.894 | 0.838 | 0.755 | 1.02 (inactive) | 1.27 (inactive) | 1.1 (inactive) | 0.956 (inactive) | 0.92 (inactive) | 1.01 (inactive) | 1.19 (inactive) | 1.24 (inactive) |
| CCn1cc(C(=O)O)c(=O)c2cc(F)c(N3CCNCC3)cc21 [Norfloxacin] (20 µM) | 0.0353 | 0.0339 | 0.239 | 0.814 | 0.0898 (active) | 0.0308 (active) | 0.863 (inactive) | 0.612 (active) | 0.792 (active) | 0.161 (active) | 0.963 (inactive) | 0.892 (inactive) |
| CC(C)(C)NC[C@H](O)c1ccc(O)c(CO)c1 [Levalbuterol hydrochloride] (20 µM) | 0.932 | 0.976 | 1.01 | 0.865 | 0.991 (inactive) | 0.99 (inactive) | 0.89 (inactive) | 1.24 (inactive) | 0.996 (inactive) | 0.974 (inactive) | 0.994 (inactive) | 0.861 (inactive) |
| O=C(OCC(O)CO)c1ccccc1Nc1ccnc2cc(Cl)ccc12 (stereo not given) [Glafenine hydrochloride] (20 µM) | 1.08 | 0.957 | 0.977 | 0.831 | 1.01 (inactive) | 0.965 (inactive) | 1.03 (inactive) | 0.998 (inactive) | 0.999 (inactive) | 0.998 (inactive) | 1.01 (inactive) | 1.04 (inactive) |
| CCCN1CCCC[C@H]1C(=O)Nc1c(C)cccc1C [Ropivacaine hydrochloride] (20 µM) | 1.02 | 0.971 | 0.964 | 0.779 | 1.13 (inactive) | 1.13 (inactive) | 1.02 (inactive) | 0.946 (inactive) | 1.04 (inactive) | 1.03 (inactive) | 0.961 (inactive) | 1.01 (inactive) |
| CCN(CC)C(=O)c1cccnc1 [Nikethamide] (20 µM) | 1.07 | 1.01 | 0.998 | 1.13 | 1.02 (inactive) | 1.05 (inactive) | 1.05 (inactive) | 1.06 (inactive) | 1 (inactive) | 1.08 (inactive) | 0.993 (inactive) | 1.08 (inactive) |
| COc1ccc2[nH]cc(CCNC(C)=O)c2c1 [Melatonin] (20 µM) | 0.916 | 0.932 | 1.06 | 0.789 | 0.94 (inactive) | 1.03 (inactive) | 1.01 (inactive) | 0.98 (inactive) | 0.999 (inactive) | 0.999 (inactive) | 1 (inactive) | 0.98 (inactive) |
| CC(C)NCC(O)COc1cccc2[nH]ccc12 (stereo not given) [Pindolol] (20 µM) | 1.03 | 1.13 | 1.01 | 0.881 | 0.989 (inactive) | 1.07 (inactive) | 1.12 (inactive) | 1.18 (inactive) | 1.04 (inactive) | 1.21 (inactive) | 1.15 (inactive) | 1.27 (inactive) |
| O=C(CCCCCCC(=O)Nc1ccccc1)NO [Vorinostat] (20 µM) | 0.808 | 1.07 | 0.974 | 1.04 | 1.17 (inactive) | 0.962 (inactive) | 1.05 (inactive) | 1.11 (inactive) | 0.99 (inactive) | 0.99 (inactive) | 0.967 (inactive) | 1.1 (inactive) |
| CN[C@@H]1CCc2[nH]c3ccc(C(N)=O)cc3c2C1 [Frovatriptan succinate] (20 µM) | 1.12 | 0.98 | 0.991 | 1.01 | 1.05 (inactive) | 0.957 (inactive) | 0.964 (inactive) | 1.03 (inactive) | 1 (inactive) | 1.03 (inactive) | 0.984 (inactive) | 0.945 (inactive) |
| NNCCc1ccccc1 [Phenelzine sulfate] (20 µM) | 0.965 | 0.99 | 1.02 | 1.01 | 1.05 (inactive) | 0.921 (inactive) | 0.995 (inactive) | 1.12 (inactive) | 0.977 (inactive) | 1.04 (inactive) | 1.03 (inactive) | 0.911 (inactive) |
| OCCN1C[C@H](O)[C@@H](O)[C@H](O)[C@H]1CO [Miglitol] (20 µM) | 1.09 | 1.01 | 1.02 | 1.05 | 1.02 (inactive) | 1 (inactive) | 1.02 (inactive) | 1 (inactive) | 1.01 (inactive) | 0.964 (inactive) | 1.01 (inactive) | 1.03 (inactive) |
| CC(=O)NS(=O)(=O)c1ccc(NC(=O)c2ccccc2C(=O)O)cc1 [Phthalylsulfacetamide] (20 µM) | 0.948 | 0.995 | 1.03 | 0.929 | 1.04 (inactive) | 1.05 (inactive) | 1.03 (inactive) | 1.03 (inactive) | 1.01 (inactive) | 1.02 (inactive) | 0.992 (inactive) | 1.02 (inactive) |

Reference: the supplement of paper PMC12494721
